# Experimental data as given in PubChem BioAssay AID504782 (NMMLSC, 2011).
# This is one part of the list. Values without a mark were called inactive. The source made the active and inactive calls.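 Rule for the calls: active = inhibition of aptamer binding above 40%, about triple the noise seen with nonglowing compounds, on plates passing quality control; inactive = the rest.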
# Biological target: Beta-adrenergic receptor kinase 1 (Homo sapiens) (UniProt P25098)
# Test: GRK2 aptamer-displacing inhibitors, hit retest, confirmation, biochemical, cherry pick 2, bead flow cytometry (AID 504782);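 for inhibition of aptamer binding: negative values mostly come from compounds that fluoresce themselves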
# Conditions: bead-bound GRK2, FAM-aptamer displacement; at 10 µM, stronger effect = higher value
# Sequence of Beta-adrenergic receptor kinase 1 (Homo sapiens) (P25098 whole entry, looked up): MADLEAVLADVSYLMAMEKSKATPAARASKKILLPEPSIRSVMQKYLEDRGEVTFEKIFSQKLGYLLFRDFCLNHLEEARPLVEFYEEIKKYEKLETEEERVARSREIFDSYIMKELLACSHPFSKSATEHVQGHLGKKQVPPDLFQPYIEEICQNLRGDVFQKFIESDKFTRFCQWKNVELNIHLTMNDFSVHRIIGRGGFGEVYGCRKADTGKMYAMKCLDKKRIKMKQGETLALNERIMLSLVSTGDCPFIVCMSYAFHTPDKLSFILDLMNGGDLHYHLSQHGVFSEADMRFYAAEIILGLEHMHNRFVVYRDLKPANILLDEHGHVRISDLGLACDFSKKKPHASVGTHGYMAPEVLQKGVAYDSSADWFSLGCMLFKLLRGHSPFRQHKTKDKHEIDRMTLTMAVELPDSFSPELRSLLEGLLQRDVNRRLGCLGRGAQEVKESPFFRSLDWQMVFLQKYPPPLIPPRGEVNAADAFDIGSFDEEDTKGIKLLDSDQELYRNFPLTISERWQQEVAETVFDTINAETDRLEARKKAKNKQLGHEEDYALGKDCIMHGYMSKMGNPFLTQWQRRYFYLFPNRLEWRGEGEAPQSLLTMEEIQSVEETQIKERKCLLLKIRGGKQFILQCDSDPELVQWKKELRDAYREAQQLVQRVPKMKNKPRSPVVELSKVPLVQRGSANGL
SMILES,inhibition of aptamer binding,outcome
CC(=O)c1ccc(N2CCN(C(=O)c3ccc4nc[nH]c4c3)CC2)cc1,-5.06%,–
O=[N+]([O-])c1ccccc1S(=O)(=O)Nc1cccc2cccnc12,7.36%,–
NC(=O)[C@H]1CC2(CC(c3cccc(NC(=O)[C@H]4CCC(=O)N4)c3)=NO2)CN1C(=O)c1ccccc1C(=O)c1ccccc1 (stereo not given in full),-25.8%,–
O=C(CCS(=O)(=O)c1ccccc1)NC1CCCC1,1.15%,–
COc1cccc(OC)c1C(=O)Nc1ccc(Cc2ccncc2)cc1,-1.61%,–
O=C(NCCCN1CCCCCC1)c1ccc(N2CCCC2=O)cc1,-112%,–
COc1cc([N+](=O)[O-])cc([N+](=O)[O-])c1NC(=O)N1CCOCC1,8.51%,–
COc1ccc(Cl)cc1NC(=O)CCS(=O)(=O)c1ccc(Br)cc1,75.5% (active),–
CN=C(Nc1cccc(S(=O)(=O)N2CCOCC2)c1)c1ccccc1,-13.4%,–
Cc1ccc(S(=O)(=O)CC(=O)Nc2sc(C)c(C)c2C(N)=O)cc1,-39.3%,–
COc1ccccc1C(=O)N(Cc1ccc(C)o1)C1CCS(=O)(=O)C1 (stereo not given),10.1%,–
CCN1CCN(C(=O)N[C@@H](C(=O)N[C@@H]2C(=O)N3C(C(=O)O)=C(CSc4nnnn4C)CS[C@H]23)c2ccc(O)cc2)C(=O)C1=O,-21.6%,–
CCc1nn(CCCN2CCN(c3cccc(Cl)c3)CC2)c(=O)n1CCOc1ccccc1,4.83%,–
O=C(NC1C2CC3CC(C2)CC1C3)c1ccc(N2CCNCC2)c([N+](=O)[O-])c1 (stereo not given),-5.52%,–
CCOc1ccc(OCC)c(NC(=O)CCS(=O)(=O)c2ccc(C)cc2)c1,-1.15%,–
CC1Sc2ccc(S(=O)(=O)CCC(=O)NCc3ccccc3Cl)cc2NC1=O (stereo not given),2.07%,–
Cc1nnc(SCC(=O)N2c3ccccc3C(C)(c3ccc(Cl)cc3)CC2(C)C)s1 (stereo not given),14.7%,–
CCOCCc1c(O)nc(SCC(=O)NCc2ccco2)[nH]c1=O,-20.9%,–
COCCn1c(N)c(NCc2ccccc2)c(=O)[nH]c1=O,-165%,–
CC1CCN(C(=S)NC2CC3CCC2C3)CC1 (stereo not given),-12.2%,–
COc1ccc(Cl)cc1NC(=O)CCS(=O)(=O)c1cc2c(cc1C)NC(=O)CO2,-12.2%,–
O=C(C1CCCN(S(=O)(=O)c2ccc([N+](=O)[O-])cc2)C1)N1CCCCC1 (stereo not given),-14.3%,–
CCOC(=O)C1=C(N)N(c2ccc(C)cc2)C2=C(C(=O)CCC2)C1c1cccs1 (stereo not given),–,inactive
CCC(C)(C(=O)NC1CCCCC1)N(C)C(=O)c1ccc2c(c1)OCO2 (stereo not given),-12.4%,–
CCOCCCNC(=O)c1ccc(CS(=O)(=O)c2cccc(C(F)(F)F)c2)o1,8.74%,–
